TLR4 MyD88 comp – TLR4-MyD88 interaction inhibition in cells; O00206+Q99836; HeLa CL3-4 TLR4/MyD88 BLA complementation, FRET ratio; inhibition, % at 8.4 µM; actives 0.18% (n = 200,000); in the data active = inhibition above about 25%
TLR9-MyD88 inh – TLR9-MyD88 interaction inhibition; Q9NR96+Q99836; CHO BLA complementation TLR9-MyD88, CCF4 FRET ratio; inhibition, % at 4.98 µM; actives 0.21% (n = 340,000); AID 504734;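 active = inhibition above the mean over all tested compounds plus 3 SD, cut at about 21% in these data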
Myeloid diff MLP – compounds promoting myeloid differentiation; ER-HoxA9 myeloid progenitors, lysozyme-GFP differentiation, flow cytometry; calls only at 10 µM; actives 1% (n = 360,000); AID 624256;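 active = normalized GFP-positive differentiation at or above the plate's own cutoff, the solvent-only control mean plus 3 SD; inconclusive = no clear call, values can overlap the other calls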;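 note: cells exposed to compound for four days before flow analysis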
NOD2-RIPK2 inh – NOD2-RIPK2 protein interaction inhibition | CHO BLA complementation NOD2-RIPK2, CCF4 ratio | inhibition, % at 4.98 µM | actives 0.38% (n = 360,000); in the data active = inhibition above about 21%
Target sequence (O43353 whole entry, looked up): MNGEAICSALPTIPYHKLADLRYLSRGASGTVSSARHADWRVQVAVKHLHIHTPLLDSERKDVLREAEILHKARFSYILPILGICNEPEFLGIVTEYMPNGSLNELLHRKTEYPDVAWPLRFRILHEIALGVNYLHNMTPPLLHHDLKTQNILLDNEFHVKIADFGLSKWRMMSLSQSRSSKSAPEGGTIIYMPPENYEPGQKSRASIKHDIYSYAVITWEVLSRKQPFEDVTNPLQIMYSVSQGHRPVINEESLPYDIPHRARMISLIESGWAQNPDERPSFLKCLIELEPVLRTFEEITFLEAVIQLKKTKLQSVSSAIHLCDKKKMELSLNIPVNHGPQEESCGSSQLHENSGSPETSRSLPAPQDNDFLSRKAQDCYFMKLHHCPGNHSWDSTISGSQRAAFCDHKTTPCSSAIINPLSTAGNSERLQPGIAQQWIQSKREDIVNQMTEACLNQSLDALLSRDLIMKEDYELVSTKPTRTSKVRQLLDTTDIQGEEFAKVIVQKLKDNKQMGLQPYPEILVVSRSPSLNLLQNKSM
ABCB6 inh MLPCN – inhibitors of human ABC transporter ABCB6; K562-ABCB6 porphyrin accumulation, flow cytometry, 1 h; active compounds read low; fluorescence ratio to DMSO, % at 10 µM; actives 0.19% (n = 360,000); AID 602162;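 active = fluorescence ratio to DMSO below 75%, the collection mean minus 3 SD; inconclusive = too few cells collected in the well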;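 note: signal is porphyrin accumulated inside mitochondria; lower ratio means ABCB6 inhibition with less porphyrin fluorescence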
A number is an active result; ! = not active in a repeat. In the library only some 1.7% were active in any assay of this set; here they are far more common.

What do the screens show for `CCN(CC)CCNC(=O)c1ccc(NC(C)=O)cc1`?
TLR4 MyD88 comp: inactive; TLR9-MyD88 inh: inactive; Myeloid diff MLP: active!; NOD2-RIPK2 inh: inactive; ABCB6 inh MLPCN: inactive

How did CCN(CC(=O)NCc1ccc(Cl)cc1)C(=O)c1cc(OC)cc(OC)c1 do in these assays?
TLR9-MyD88 inh: inactive; Myeloid diff MLP: inactive; NOD2-RIPK2 inh: inactive; ABCB6 inh MLPCN: inactive

How did CC(C)Cn1c(N)c(C(=O)COC(=O)c2cc(-c3ccco3)nc3ccccc23)c(=O)n(C)c1=O do in these assays?
TLR4 MyD88 comp: inactive; TLR9-MyD88 inh: inactive; Myeloid diff MLP: active; NOD2-RIPK2 inh: inactive; ABCB6 inh MLPCN: inactive

Results for O=C(COC(=O)Cc1ccc(Cl)cc1Cl)NC1CC1 ?
TLR9-MyD88 inh: inactive; Myeloid diff MLP: inactive; NOD2-RIPK2 inh: inactive; ABCB6 inh MLPCN: inactive

How did O=C(c1ccc(Cl)c(Cl)c1)c1cc(-c2ccccn2)c(N2CCOCC2)s1 do in these assays?
TLR4 MyD88 comp: inactive; TLR9-MyD88 inh: inactive; Myeloid diff MLP: inactive; NOD2-RIPK2 inh: 24.3; ABCB6 inh MLPCN: inactive

How did O=C(NNC1=NCCC1)C1CC1 do in these assays?
TLR4 MyD88 comp: inactive; TLR9-MyD88 inh: inactive; Myeloid diff MLP: active; NOD2-RIPK2 inh: inactive; ABCB6 inh MLPCN: inactive

Results for CC(C)(CNC(=O)c1ccc(NS(=O)(=O)c2ccc(Br)cc2)cc1)N1CCOCC1 ?
TLR9-MyD88 inh: inactive; Myeloid diff MLP: inactive; NOD2-RIPK2 inh: inactive; ABCB6 inh MLPCN: inactive

Results for Cc1c(Cc2ccccc2)c(=O)oc2cc(OC(=O)c3ccccc3)ccc12 ?
TLR4 MyD88 comp: inactive; TLR9-MyD88 inh: inactive; Myeloid diff MLP: inactive; NOD2-RIPK2 inh: inactive; ABCB6 inh MLPCN: inactive

How did O=C(O)CCNc1nc(C(F)(F)F)nc2ccccc12 do in these assays?
TLR4 MyD88 comp: inactive; TLR9-MyD88 inh: inactive; Myeloid diff MLP: active; NOD2-RIPK2 inh: inactive; ABCB6 inh MLPCN: inactive

How did Cc1ccc(NC(=O)COc2ccccc2[N+](=O)[O-])nc1 do in these assays?
TLR4 MyD88 comp: inactive; TLR9-MyD88 inh: inactive; Myeloid diff MLP: inactive; NOD2-RIPK2 inh: inactive; ABCB6 inh MLPCN: inactive

What do the screens show for `N#C/C(=C/C1=C(N2CCOCC2)C(=C/c2ccccc2)/CC1)C(=O)Nc1ccccc1F`?
TLR9-MyD88 inh: inactive; Myeloid diff MLP: active; NOD2-RIPK2 inh: inactive; ABCB6 inh MLPCN: inactive

What do the screens show for `Cc1cccc(N2CCN(CC(=O)Nc3ccc(S(=O)(=O)N4CCOCC4)cc3)CC2)c1C`?
TLR9-MyD88 inh: inactive; Myeloid diff MLP: active; NOD2-RIPK2 inh: inactive; ABCB6 inh MLPCN: inactive

How did CCCNC(=O)CSc1n[nH]c(=O)n1CCc1ccccc1 do in these assays?
TLR9-MyD88 inh: inactive; Myeloid diff MLP: inactive; NOD2-RIPK2 inh: inactive; ABCB6 inh MLPCN: inactive

Results for NS(=O)(=O)c1ccc(CCNC(=O)C2CCN(C(=O)Nc3ccccc3)CC2)cc1 ?
TLR9-MyD88 inh: inactive; Myeloid diff MLP: inactive; NOD2-RIPK2 inh: inactive; ABCB6 inh MLPCN: inactive

Results for CCN1CCc2c(sc(NC(=O)Cc3ccccc3)c2C(N)=O)C1 ?
TLR9-MyD88 inh: inactive; Myeloid diff MLP: inactive; NOD2-RIPK2 inh: inactive; ABCB6 inh MLPCN: inconclusive

What do the screens show for `Cc1ccc(C(=O)N[C@H](C(=O)Nc2sccc2C(N)=O)C(C)C)cc1`?
TLR9-MyD88 inh: inactive; Myeloid diff MLP: active; NOD2-RIPK2 inh: inactive; ABCB6 inh MLPCN: inactive

What do the screens show for `CCOC(=O)[C@]12CCC=C1N(Cc1ccc(Cl)cc1Cl)C(=O)[C@H](CC(=O)NCC13CC4CC(CC(C4)C1)C3)C2`?
Myeloid diff MLP: inactive; NOD2-RIPK2 inh: inactive; ABCB6 inh MLPCN: inactive

What do the screens show for `COc1ccc(C)cc1S(=O)(=O)N(CC(=O)N1CCOCC1)Cc1ccccc1`?
TLR4 MyD88 comp: inactive; TLR9-MyD88 inh: inactive; Myeloid diff MLP: inactive; NOD2-RIPK2 inh: inactive; ABCB6 inh MLPCN: inactive

What do the screens show for `N#Cc1sc2nc(-c3ccccc3)cc(C(F)(F)F)c2c1N`?
TLR4 MyD88 comp: inactive; TLR9-MyD88 inh: inactive; Myeloid diff MLP: inactive; NOD2-RIPK2 inh: inactive; ABCB6 inh MLPCN: inactive

What do the screens show for `O=C(NCCc1ccccc1)c1cccc(NC(=O)C2CC2)c1`?
TLR9-MyD88 inh: inactive; Myeloid diff MLP: active; NOD2-RIPK2 inh: inactive; ABCB6 inh MLPCN: inactive

Results for COc1cc(-c2cc(-c3ccc(N)cc3)[nH]c(=O)c2C#N)cc(OC)c1OC ?
TLR9-MyD88 inh: inactive; Myeloid diff MLP: active; NOD2-RIPK2 inh: inactive; ABCB6 inh MLPCN: inactive

What do the screens show for `CCC(C)c1ccc(N(CC(=O)NC(C)(C)C)C(=O)CNC(=O)c2cccs2)cc1` (centres undefined)?
TLR9-MyD88 inh: inactive; Myeloid diff MLP: inactive; NOD2-RIPK2 inh: inactive; ABCB6 inh MLPCN: inactive

How did COc1ccc(NC(=O)C2Cc3c(-c4ccc5c(c4)OCO5)ccnc3O2)cc1 (centres undefined) do in these assays?
Myeloid diff MLP: active; NOD2-RIPK2 inh: inactive; ABCB6 inh MLPCN: inactive

What do the screens show for `Cc1ccc(NC(=O)c2ccc(COc3ccccc3[N+](=O)[O-])o2)nc1`?
TLR9-MyD88 inh: inactive; Myeloid diff MLP: active; NOD2-RIPK2 inh: inactive; ABCB6 inh MLPCN: inactive

What do the screens show for `O=C(N/N=C/c1ccccc1C(=O)O)c1ccc(COc2cccc3cccnc23)cc1`?
TLR4 MyD88 comp: inactive; TLR9-MyD88 inh: inactive; Myeloid diff MLP: active; NOD2-RIPK2 inh: inactive; ABCB6 inh MLPCN: inactive

How did CCOc1ccc(C(C)=O)cc1COC(=O)CNC(=O)C12CC3CC(CC(C3)C1)C2 do in these assays?
TLR9-MyD88 inh: inactive; Myeloid diff MLP: inactive; NOD2-RIPK2 inh: inactive; ABCB6 inh MLPCN: inactive

What do the screens show for `Cc1nnc(NC(=O)c2sc3nc(-c4cccs4)cc(C(F)(F)F)c3c2N)s1`?
TLR4 MyD88 comp: inactive; TLR9-MyD88 inh: inactive; Myeloid diff MLP: active; NOD2-RIPK2 inh: inactive; ABCB6 inh MLPCN: inactive

How did NNc1nc2c(-c3ccc(Cl)cc3)nnn2c2ccccc12 do in these assays?
TLR4 MyD88 comp: inactive; TLR9-MyD88 inh: inactive; Myeloid diff MLP: active; NOD2-RIPK2 inh: inactive; ABCB6 inh MLPCN: inactive

Results for CC(=O)c1ccc(NC(=S)NCCCN2CCOCC2)cc1 ?
TLR4 MyD88 comp: inactive; TLR9-MyD88 inh: inactive; Myeloid diff MLP: inactive; NOD2-RIPK2 inh: inactive; ABCB6 inh MLPCN: inactive

What do the screens show for `CCCN(CCC)c1ccc(/C=C/c2ccc3cc(OCC)ccc3n2)cc1`?
TLR9-MyD88 inh: inactive; Myeloid diff MLP: active; NOD2-RIPK2 inh: inactive; ABCB6 inh MLPCN: inactive

How did CN(C)c1cc[n+](Cc2c(Cl)cccc2Cl)cc1 do in these assays?
TLR4 MyD88 comp: inactive; TLR9-MyD88 inh: inactive; Myeloid diff MLP: active; NOD2-RIPK2 inh: inactive; ABCB6 inh MLPCN: inactive

How did Fc1ccc(Br)cc1C1C=C(c2cccnc2)Nc2ncnn21 (centres undefined) do in these assays?
TLR4 MyD88 comp: inactive; TLR9-MyD88 inh: 24; Myeloid diff MLP: inactive; NOD2-RIPK2 inh: 49; ABCB6 inh MLPCN: inactive

What do the screens show for `Cc1nc(/N=C\c2ccc(N(C)C)cc2)sc1C`?
TLR9-MyD88 inh: inactive; Myeloid diff MLP: active; NOD2-RIPK2 inh: inactive; ABCB6 inh MLPCN: inactive

How did N/C(=N\OS(=O)(=O)c1ccc(Br)cc1)c1ccncc1 do in these assays?
TLR4 MyD88 comp: inactive; TLR9-MyD88 inh: inactive; Myeloid diff MLP: inactive; NOD2-RIPK2 inh: inactive; ABCB6 inh MLPCN: 63.0

What do the screens show for `Cc1cccc(-n2c(N)c(-c3nc4ccccc4n3C)c3nc4ccccc4nc32)c1`?
TLR4 MyD88 comp: inactive; TLR9-MyD88 inh: inactive; Myeloid diff MLP: inactive; NOD2-RIPK2 inh: inactive; ABCB6 inh MLPCN: inactive

High-throughput results as filed in PubChem.
